According to the supplement of paper PMC4683952:
Structures can show the parent of a compound that is named as a salt. The whole screen tested about 1,200 compounds, of which about 50 (4%) showed activity. Cut-off read from the data, not from the text of the source: all actives reach 1.3 or more but so do some inactives. This excerpt belongs to a sample that is enriched for actives.

Test system: Lgr5 (MarsCy1-Lgr5-EGFP, U2OS)
Assay: cell-surface Lgr5 expression (SCi1 fluorescence, background-subtracted) relative to WT DMSO (fold of DMSO control); higher = more Lgr5 at the plasma membrane, active = hit call of the paper
Settings: U2OS MarsCy1-Lgr5-EGFP stable; treatment time: overnight; 16 µM; library: Johns Hopkins Clinical Compound Library

cell-surface Lgr5 expression, active:
Cc1cc(C(C)(C)CC(C)(C)C)ccc1OCCOCC[N+](C)(C)Cc1ccccc1 [Methylbenzethonium chloride] 1.67
NCCc1ccc(O)c(O)c1 [Dopamine (3-Hydroxytyramine hydrochloride)] 1.51
NCCc1ccc(O)c(O)c1 [3-hydroxytyramine (Dopamine)] 1.43
C[C@@H]1C[C@H]2[C@@H]3C[C@H](F)C4=CC(=O)C=C[C@]4(C)[C@@]3(F)[C@@H](O)C[C@]2(C)[C@@]1(O)C(=O)CO [Flumethasone] 1.48
C[C@@H]1C[C@H]2[C@@H]3C[C@H](F)C4=CC(=O)C=C[C@]4(C)[C@@]3(F)[C@@H](O)C[C@]2(C)[C@@]1(O)C(=O)COC(=O)C(C)(C)C [Flumethasone pivalate] 1.37
O=C[C@H](O)[C@@H](O)[C@H](O)[C@H](O)C(=O)[O-].[Na+] [Sodium glucuronate (D-Glucuronic acid)] 1.32
CCCCN(CCCC)CCCOC(=O)c1ccc(N)cc1 [Butacaine] 1.62
CC[N+](CC)(CC)CC(=O)Nc1c(C)cccc1C [Lidocaine N-ethyl bromide] 1.39
O=C(O)c1cc(-c2ccccc2)nc2ccccc12 [Cinchophen (2-phenyl 4-quinoline carboxylic acid)] 1.45

cell-surface Lgr5 expression, inactive:
O=C([O-])C[NH+](CC(=O)[O-])CC(=O)[O-].O=C([O-])C[NH+](CC(=O)[O-])CC(=O)[O-].O=C([O-])C[NH+](CC(=O)[O-])CC(=O)[O-].[Na+].[Na+].[Na+].[Na+].[Na+].[Na+].[Na+].[O]=[Bi][O]C(=O)C[NH+](CC(=O)[O-])CC(=O)[O-] [Bismuth Sodium Triglycollamate (Nitrilotriacetic acid)] 1.08
COc1ccc2[nH]c([S+]([O-])Cc3ncc(C)c(OC)c3C)nc2n1 (configuration not stated) [Tenatoprazole] 1.17
[I-].[Na+] [Sodium iodide] 1.13
C[C@@H](C1=C(CCN(C)C)Cc2ccccc21)c1ccccn1 [Dimethindene (S, +) maleate] 1.32
CCCCCCCCCCCCN [Dodecylamine] 0.823
C[N+](C)(CCOc1ccccc1)Cc1ccccc1.O=C([O-])c1cc2ccccc2cc1O [Bephenium hydroxy-naphthoate] 1.05
CCCCCCCCCCCC[N+](C)(C)Cc1ccccc1 0.391
CC(=O)SCC(Cc1ccccc1)C(=O)NCC(=O)OCc1ccccc1 (configuration not stated) [Racecadotril] 1.24
N.O=C(O)CC(O)(CC(=O)O)C(=O)O.[Fe+3] [Ferric ammonium citrate] 1.06
N=C(N)N [Guanidine hydrochloride] 0.767
O.O.O.O.O.O.O.O=S(=O)([O-])[O-].[Mg+2] [Magnesium sulfate] 1.04
C=CC1=C(C(=O)O)N2C(=O)[C@@H](NC(=O)/C(=N\O)c3csc(N)n3)[C@H]2SC1 [Cefdinir] 1.06
O=C(O[C@@H]1Cc2c(O)cc(O)cc2O[C@@H]1c1ccc(O)c(O)c1)c1cc(O)c(O)c(O)c1 [Epicatechin gallate (-)] 1.14
N[C@@H](Cc1ccc(O)c(O)c1)C(=O)O [Levodopa (L-beta-3,4-Dihydroxyphenylananine)] 0.449
C[C@](N)(Cc1ccc(O)c(O)c1)C(=O)O [Methyl-DOPA (alpha-methyl-L-beta-3,4-dihydroxyphenylalanine)] 0.929
CC(=O)N[C@@H](CCC(N)=O)C(=O)O [Aceglutamide (N-acetyl-L-glutamine)] 1.2
CN1CC(O)C2=C/C(=N/NC(N)=O)C(=O)C=C21 (configuration not stated) [Carbazochrome (Adrenochrome semicarbazone)] 1.16
Cc1cc(N)c2ccccc2c1O [Vitamin K5 hydrochloride] 0.778
O=P([O-])(O)O.[K+] [Potassium phosphate monobasic] 1.24
[Ca+2].[OH-].[OH-] [Calcium hydroxide] 1.1
O.O=C([O-])CN(CCN(CC(=O)[O-])CC(=O)[O-])CC(=O)[O-].[Ca+2].[Na+].[Na+] [Edetate calcium disodium (Calcium disodium versenate)] 0.981
O.O=C([O-])CN(CCN(CC(=O)[O-])CC(=O)[O-])CC(=O)[O-].[Ca+2].[Na+].[Na+] 1
Cc1cc2nc3ccc(N(C)C)cc3[s+]c2cc1N [Tolonium chloride (Toluidine blue O)] 1.15
c1ccc(-c2ccc(C(c3ccccc3)n3ccnc3)cc2)cc1 (configuration not stated) [Bifonazole] 1.04
[Fe+3].[Fe+3].[O-2].[O-2].[O-2].[O-2].[Zn+2] [Calamine] 0.886
Cc1ncc(CSSCc2cnc(C)c(O)c2CO)c(CO)c1O [Pyrithioxin] 1.16
CN(C)CCOC(C)(c1ccccc1)c1ccc(Cl)cc1 (configuration not stated) [Chlorphenoxamine hydrochloride] 1.15
O=C([O-])C(O)C(O)C(=O)[O-].[K+].[Na+] (configuration not stated) [Potassium sodium tartrate tetrahydrate] 1.1
O=CC(O)C(O)C(O)C(O)CO (configuration not stated) [Glucose (D)] 1.02
Cc1ccc2c(Br)cc(Br)c(O)c2n1 [Broquinaldol (5,7-dibromo-8-hydroxy-quinaldine)] 1.1
Cc1ccc(/C(=C\CN2CCCC2)c2cccc(/C=C/C(=O)O)n2)cc1 [Acrivastine] 1.15
N[C@@H](C(=O)N[C@@H]1C(=O)N2C(C(=O)O)=C(Cl)CC[C@H]12)c1ccccc1 [Loracarbef] 0.67
CCN(CC)CCOC(=O)c1ccc(N)cc1 [Procaine hydrochloride] 0.937
CCCCOC(=O)c1ccc(N)cc1 [Butamben (n-butyl p aminobenzoate)] 1
Cc1ncc(COP(=O)(O)O)c(C=O)c1O [Pyridoxal-5-phosphate] 0.951
CCCCn1c(=O)c2c(ncn2CC(C)=O)n(CCCC)c1=O [Denbufylline] 1.44
C[C@@H](O[C@H]1OCCN(Cc2n[nH]c(=O)[nH]2)[C@H]1c1ccc(F)cc1)c1cc(C(F)(F)F)cc(C(F)(F)F)c1 [Aprepitant] 1.01
Cn1c(NCCN(CCO)CCCc2ccc([N+](=O)[O-])cc2)cc(=O)n(C)c1=O [Nifekalant] 0.923
[Cl-].[Cl-].[Cl-].[In+3] [Indium(III) chloride] 0.736
Cc1cccc(C)c1NC(=O)C(C)N (configuration not stated) [Tocainide hydrochloride] 1.07
CCN(CC)CC(=O)Nc1c(C)cccc1C [Lidocaine] 1.19
O[C@@H]1[C@H](O)[C@@H](O)C=C[C@H]1O [Conduritol] 1.03
Nc1c2ccccc2nc2ccccc12 [Aminacrine (9-Aminoacridine)] 0.26
O=C(O)c1ccccc1I [2-Iodobenzoic acid] 1.04
O=C(O)c1cc(O)c(O)c(O)c1 [Gallic acid] 0.979
O=C(Nc1ccccc1)c1cc(Cl)ccc1O [5-Chlorosalicylanilide] 1.12
COC1=C(OC)C(=O)C(CCCCCCCCCCO)=C(C)C1=O [Idebenone] 1.04
CC1(C)S[C@@H]2[C@H](NC(=O)COc3ccccc3)C(=O)N2[C@H]1C(=O)O.CN(C)[C@@H]1C(O)=C(C(=O)NCN2CCN(CCO)CC2)C(=O)[C@@]2(O)C(O)=C3C(=O)c4c(O)cccc4[C@@](C)(O)[C@H]3C[C@@H]12 [Penimepicycline] 0.846
